Laboratory results from article PMC13083723 (Patterns, 2026).
In all, about 5,400 compounds went through this assay and about 190 (3.5%) showed an effect of 50% or more. The entries come from a sample that favours strong results as a whole. Residues, ends and D or L forms follow the SMILES beside them. *: point of attachment. NHCH2CH2OH = OCCN*; For = O=C*

Each compound was assayed on Vero-E6 (assay: primary screen, phospholipidosis by LipidTOX staining; higher = more effect of the substance). Settings: 10 µM.
Summary of the method: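 Drug-induced phospholipidosis detected with HCS LipidTOX Red reagent in Vero-E6 cells. Compounds tested at 10 μM, with amiodarone (10 μM) as positive control and DMSO (0.1 v/v %) as vehicle.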

Going from O=C(O[C@H]1CN2CCC1CC2)N1CCc2ccccc2[C@@H]1c1ccccc1 to O=C(C1CCCCC1)N1CC(=O)N2CCc3ccccc3C2C1 (stereo not drawn), the result_ITMP falls from 59.2% to -5.83%.

Compared with O=C(Nc1ccc(F)cc1)N1CCc2ccccc2C1c1ccc(C(F)(F)F)cc1 (stereo not drawn), Cc1ccc(C(=O)Nc2ccc(CN3CCN(C)CC3)c(C(F)(F)F)c2)cc1C#Cc1cnc2cccnn12 is higher in result_ITMP: -0.7% for the first, 11.4% for the second.

First: CC(C)(CO)[C@@H](O)C(=O)NCCC(=O)[O-]
Second: CC(=O)NCCCS(=O)(=O)[O-]
The result_ITMP of the first is lower: 1.43% for the first, 7.64% for the second.

First: C[C@@]12C[C@@]3(O)O[C@@H](O1)[C@]1(COC(=O)c4ccccc4)[C@H]3C[C@@]12O[C@@H]1O[C@H](CO)[C@@H](O)[C@H](O)[C@H]1O
Second: OC[C@H]1O[C@@H](O[C@@H]2[C@H](O)[C@@H](O)[C@H](O[C@H]3[C@H](O)[C@@H](O)C(O)O[C@@H]3CO)O[C@@H]2CO)[C@H](O)[C@@H](O)[C@H]1O (stereo partly drawn)
The result_ITMP of the first is lower: -5.49% for the first, 3.95% for the second.

Going from CN1CCN(c2ccc(C(=O)Nc3n[nH]c4ccc(Cc5cc(F)cc(F)c5)cc34)c(NC3CCOCC3)c2)CC1 to CN1CCN(c2ccc(-c3cccc(CN4CCOCC4)c3)cc2NC(=O)c2c[nH]c(=O)cc2C(F)(F)F)CC1, the result_ITMP falls from 96.5% to -0.45%.

Going from CCc1cccc(CC)c1NC(=O)N1Cc2[nH]nc(NC(=O)c3ccc(N4CCN(C)CC4)cc3)c2C1 to Cc1ccc(C(=O)Nc2ccc(CN3CCN(C)CC3)c(C(F)(F)F)c2)cc1C#Cc1cnc2[nH]ncc2c1, the result_ITMP rises from 3.48% to 6.57%.

Compared with C[C@H]1O[C@@H](O[C@H]2CC[C@@]3(C)[C@H](CC[C@@H]4[C@@H]3C[C@@H](O)[C@]3(C)[C@@H](C5=CC(=O)OC5)CC[C@]43O)C2)C[C@H](O)[C@@H]1O[C@H]1C[C@H](O)[C@H](O[C@H]2C[C@H](O)[C@H](O[C@@H]3O[C@H](CO)[C@@H](O)[C@H](O)[C@H]3O)[C@@H](C)O2)[C@@H](C)O1, C[C@@H]1CC[C@@]2(NC1)O[C@H]1C[C@H]3[C@@H]4CC=C5C[C@@H](O[C@@H]6O[C@H](CO)[C@@H](O[C@@H]7O[C@@H](C)[C@H](O)[C@@H](O)[C@H]7O)[C@H](O)[C@H]6O[C@@H]6O[C@@H](C)[C@H](O)[C@@H](O)[C@H]6O)CC[C@]5(C)[C@H]4CC[C@]3(C)[C@H]1[C@@H]2C is higher in result_ITMP: -9.7% for the first, -0.25% for the second.

Compared with CO/N=C(\C(=O)N[C@@H]1C(=O)N2C(C(=O)[O-])=C(COC(C)=O)CS[C@H]12)c1csc(N)n1, C[C@@H](O)[C@H]1C(=O)N2C(C(=O)[O-])=C([C@H]3CCCO3)S[C@H]12 is higher in result_ITMP: -7.3% for the first, -1.64% for the second.

Going from COc1cccc([C@@H](C)NCCCc2ccccc2Cl)c1 to COc1cccc(C(=O)CCN[C@@H](C)[C@H](O)c2ccccc2)c1, the result_ITMP falls from 70.1% to 1.52%.

Going from CC(NCCC(c1ccccc1)c1ccccc1)c1ccccc1 (stereo not drawn) to [Cl][Ru]([Cl])([Cl])[Cl].c1ccc2[nH]ncc2c1.c1ccc2[nH]ncc2c1, the result_ITMP falls from 43.7% to -2.33%.

Compared with C[N@+]12CCCC[C@@H]1CCC(=C(c1cccs1)c1cccs1)C2 (racemic), C[C@]12C=CC(=O)C=C1CCC1C2[C@@H](O)C[C@@]2(C)C1CC[C@]2(O)C(=O)COP(=O)([O-])[O-] (stereo partly drawn) is lower in result_ITMP: -3.77% for the first, -4.14% for the second.

Going from CO[C@@H]1[C@@H](OC(N)=O)[C@@H](O)[C@H](Oc2ccc3c([O-])c(NC(=O)c4ccc(O)c(CC=C(C)C)c4)c(=O)oc3c2C)OC1(C)C to COC1/C=C\OC2(C)Oc3c(C)c(O)c4c(O)c(cc([O-])c4c3C2=O)NC(=O)/C(C)=C\C=C/C(C)C(O)C(C)C(O)C(C)C(OC(C)=O)C1C (stereo not drawn), the result_ITMP rises from -3.28% to -0.32%.

Going from COc1cc2c(Nc3ccc(Br)cc3F)ncnc2cc1OCC1CCN(C)CC1 to COc1ccc(Cl)c(Nc2ncnc3cc(OCC4CCN(C)CC4)c(OC)cc23)c1, the result_ITMP falls from 105% to 9.6%.

Compared with COc1cc2c(Nc3ccc(Cl)c(Cl)c3F)ncnc2cc1OC[C@@H]1C[C@@H]2CN(C)C[C@@H]2C1, C=CC(=O)N1CCC(Oc2cc3c(Nc4ccc(Cl)c(Cl)c4F)ncnc3cc2OC)CC1 is lower in result_ITMP: 55.5% for the first, 35.1% for the second.

First: COc1cc2ncnc(Nc3cccc(Cl)c3F)c2cc1OC(=O)N1CCN(C)C[C@H]1C
Second: COc1cc2ncnc(Nc3ccc(Cl)cc3F)c2cc1OC
The result_ITMP of the first is higher: 10.7% for the first, -0.91% for the second.

Going from CC(C)CC(NC(=O)C(C)NC(=O)CNC(=O)C(NC=O)C(C)C)C(=O)NC(C)C(=O)NC(C(=O)NC(C(=O)NC(C(=O)NC(Cc1c[nH]c2ccccc12)C(=O)NC(CC(C)C)C(=O)NC(Cc1c[nH]c2ccccc12)C(=O)NC(CC(C)C)C(=O)NC(Cc1c[nH]c2ccccc12)C(=O)NC(CC(C)C)C(=O)NC(Cc1c[nH]c2ccccc12)C(=O)NCCO)C(C)C)C(C)C)C(C)C (stereo not drawn) (For-VGALAVVVWLWLWLW-NHCH2CH2OH; configuration not given here) to CCCC[C@H](NC(C)=O)C(=O)N[C@H]1CC(=O)NCCCC[C@@H](C(=O)O)NC(=O)[C@H](Cc2c[nH]c3ccccc23)NC(=O)[C@H](CCCNC(=N)N)NC(=O)[C@@H](Cc2ccccc2)NC(=O)[C@H](Cc2cnc[nH]2)NC1=O, the result_ITMP rises from -8.15% to -3.41%.

First: COc1ccc2[nH]c3nnc(C)c-3c(NCCOCCO)c2c1
Second: CCN1CCN(Cc2ccc(C(=O)Nc3ccc(C)c(Oc4ccc5c(c4)CC(=O)N5)c3)cc2C(F)(F)F)CC1
The result_ITMP of the first is lower: -1.31% for the first, 99.1% for the second.

Compared with C1Cc2[nH]nc(-c3nnn[nH]3)c2C1, CC(C)N(C[C@H]1O[C@@H](n2cnc3c(N)ncnc32)[C@H](O)[C@@H]1O)C1CC(CCc2nc3cc(C(C)(C)C)ccc3[nH]2)C1 (stereo partly drawn) is lower in result_ITMP: -1.64% for the first, -3.75% for the second.

Going from Nc1ncnc2c1ncn2C1OC2COP(=O)([O-])OC2C1O (stereo not drawn) to N=C(N)NCCC[C@@H](NC(=O)[C@@H]1CCCN1C(=O)[C@@H]1CSSC[C@H](N)C(=O)N[C@@H](Cc2ccc(O)cc2)C(=O)N[C@@H](Cc2ccccc2)C(=O)N[C@@H](CCC(N)=O)C(=O)N[C@@H](CC(N)=O)C(=O)N1)C(=O)NCC(N)=O, the result_ITMP rises from -10.8% to -1.55%.

O=S(=O)([O-])CCSSCCS(=O)(=O)[O-] was tested, and the result_ITMP was -11.7%.
